Results as given in paper PMC7862700, “An all-to-all approach to the identification of sequence-specific readers for epigenetic DNA modifications on cytosine”.

Legend:
Assay in all cases: DAPPL (digital affinity profiling via proximity ligation, sequencing); 10 mM Tris-HCl pH 7.5, 50 mM NaCl, 1 mM DTT, 4% glycerol, room temperature, 30 min; GST-TFs on glutathione beads, 16-mer random dsDNA library, 0.1% formaldehyde crosslink after washing; high values mean tight binding
FLI1 = target: T1, FLI1 (Homo sapiens, UniProt Q01543 1-452); settings: protein: recombinant; tags: N-terminal GST; dsDNA, one strand shown
T1 sequence: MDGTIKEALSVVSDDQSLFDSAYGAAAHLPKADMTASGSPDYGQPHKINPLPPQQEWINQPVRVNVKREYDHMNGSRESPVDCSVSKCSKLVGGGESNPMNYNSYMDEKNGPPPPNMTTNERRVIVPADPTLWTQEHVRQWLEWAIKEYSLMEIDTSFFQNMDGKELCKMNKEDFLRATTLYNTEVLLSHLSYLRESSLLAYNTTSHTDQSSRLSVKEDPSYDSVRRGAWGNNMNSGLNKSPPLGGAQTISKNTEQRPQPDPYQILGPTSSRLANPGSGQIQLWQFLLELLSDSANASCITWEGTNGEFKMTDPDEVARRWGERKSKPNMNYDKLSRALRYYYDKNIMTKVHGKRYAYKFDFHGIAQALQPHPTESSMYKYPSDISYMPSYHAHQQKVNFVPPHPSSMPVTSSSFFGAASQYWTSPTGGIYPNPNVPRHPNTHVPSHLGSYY
How it was run: (§1)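 A tag-only sample was pooled with DNA-barcoded human transcription factors that had been expressed in yeast as GST fusions and captured on glutathione beads. The pools were incubated for 30 min at room temperature with 200 nmole of a random double-stranded 16-mer DNA library in Tris/NaCl/DTT/glycerol buffer, then washed, crosslinked with 0.1% formaldehyde, proximity-ligated (BsaI/T4 ligase, 1 h, 37 °C), PCR-amplified and sequenced on an Illumina NextSeq500. Binding signal is each hexamer's read frequency for a factor divided by its frequency for the tag-only sample.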

ELK1 = target: T2, ELK1 (Homo sapiens, UniProt P19419 1-428); settings: protein: recombinant; tags: N-terminal GST; dsDNA, one strand shown
T2 sequence: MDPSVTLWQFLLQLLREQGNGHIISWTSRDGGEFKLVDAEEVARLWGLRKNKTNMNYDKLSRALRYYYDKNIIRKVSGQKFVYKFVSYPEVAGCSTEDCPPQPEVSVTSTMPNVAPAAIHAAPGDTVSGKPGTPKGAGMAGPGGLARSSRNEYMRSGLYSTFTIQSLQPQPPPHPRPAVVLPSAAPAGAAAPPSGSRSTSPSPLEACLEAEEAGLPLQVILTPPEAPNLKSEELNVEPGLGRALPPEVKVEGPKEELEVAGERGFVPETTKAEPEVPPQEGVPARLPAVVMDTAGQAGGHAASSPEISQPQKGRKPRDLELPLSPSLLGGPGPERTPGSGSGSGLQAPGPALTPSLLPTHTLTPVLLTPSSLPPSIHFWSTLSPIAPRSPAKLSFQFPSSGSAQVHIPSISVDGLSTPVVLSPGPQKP
How it was run: as §1

GABPA = target: T3, GABPA (Homo sapiens, UniProt Q06546 1-454); settings: protein: recombinant; tags: N-terminal GST; dsDNA, one strand shown
T3 sequence: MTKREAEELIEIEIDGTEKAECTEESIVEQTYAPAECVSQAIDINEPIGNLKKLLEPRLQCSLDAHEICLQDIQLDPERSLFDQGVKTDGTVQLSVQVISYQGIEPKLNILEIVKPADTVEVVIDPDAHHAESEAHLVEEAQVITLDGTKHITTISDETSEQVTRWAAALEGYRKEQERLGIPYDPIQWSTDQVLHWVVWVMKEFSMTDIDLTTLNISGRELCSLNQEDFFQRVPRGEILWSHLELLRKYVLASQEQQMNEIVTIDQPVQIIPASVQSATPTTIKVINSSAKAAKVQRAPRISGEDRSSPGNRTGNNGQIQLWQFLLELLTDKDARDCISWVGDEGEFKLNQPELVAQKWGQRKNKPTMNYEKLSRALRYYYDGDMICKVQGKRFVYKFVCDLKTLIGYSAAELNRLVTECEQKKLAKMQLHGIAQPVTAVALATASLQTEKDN
How it was run: as §1

ERG = target: T4, ERG (Homo sapiens, UniProt P11308 1-479); settings: protein: recombinant; tags: N-terminal GST; dsDNA, one strand shown
T4 sequence: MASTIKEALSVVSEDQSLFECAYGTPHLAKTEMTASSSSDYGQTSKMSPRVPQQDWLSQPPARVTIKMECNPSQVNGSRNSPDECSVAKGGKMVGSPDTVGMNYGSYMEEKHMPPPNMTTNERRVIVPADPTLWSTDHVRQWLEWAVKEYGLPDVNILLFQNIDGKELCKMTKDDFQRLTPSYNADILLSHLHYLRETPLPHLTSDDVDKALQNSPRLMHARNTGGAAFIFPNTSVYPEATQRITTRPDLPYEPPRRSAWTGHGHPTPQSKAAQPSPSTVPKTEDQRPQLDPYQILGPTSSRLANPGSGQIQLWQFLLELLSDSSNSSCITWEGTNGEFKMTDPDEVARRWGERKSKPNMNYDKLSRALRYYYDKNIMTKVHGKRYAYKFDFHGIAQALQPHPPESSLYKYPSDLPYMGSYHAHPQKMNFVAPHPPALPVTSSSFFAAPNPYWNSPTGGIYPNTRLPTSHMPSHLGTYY
How it was run: as §1

ELF1 = ELF1 (Homo sapiens, UniProt P32519 1-619); settings: protein: recombinant; tags: N-terminal GST; dsDNA, one strand shown
How it was run: as §1

EHF = target: T5, EHF (Homo sapiens, UniProt Q9NZC4 1-300); settings: protein: recombinant; tags: N-terminal GST; dsDNA, one strand shown
T5 sequence: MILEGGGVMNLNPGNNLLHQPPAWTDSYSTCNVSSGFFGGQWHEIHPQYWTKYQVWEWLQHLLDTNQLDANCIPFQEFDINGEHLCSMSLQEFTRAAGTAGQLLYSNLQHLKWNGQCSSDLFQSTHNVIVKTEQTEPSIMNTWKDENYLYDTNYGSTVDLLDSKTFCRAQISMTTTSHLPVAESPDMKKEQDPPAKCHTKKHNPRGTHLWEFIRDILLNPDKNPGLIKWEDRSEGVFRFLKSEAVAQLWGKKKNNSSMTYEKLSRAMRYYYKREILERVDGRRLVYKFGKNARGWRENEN
How it was run: as §1

SPI1 = SPI1 (Homo sapiens, UniProt P17947 1-270); settings: protein: recombinant; tags: N-terminal GST; dsDNA, one strand shown
How it was run: as §1

SPIB = SPIB (Homo sapiens, UniProt Q01892 1-262); settings: protein: recombinant; tags: N-terminal GST; dsDNA, one strand shown
How it was run: as §1

ELK3 = target: T6, ELK3 (Homo sapiens, UniProt P41970 1-407); settings: protein: recombinant; tags: N-terminal GST; dsDNA, one strand shown
T6 sequence: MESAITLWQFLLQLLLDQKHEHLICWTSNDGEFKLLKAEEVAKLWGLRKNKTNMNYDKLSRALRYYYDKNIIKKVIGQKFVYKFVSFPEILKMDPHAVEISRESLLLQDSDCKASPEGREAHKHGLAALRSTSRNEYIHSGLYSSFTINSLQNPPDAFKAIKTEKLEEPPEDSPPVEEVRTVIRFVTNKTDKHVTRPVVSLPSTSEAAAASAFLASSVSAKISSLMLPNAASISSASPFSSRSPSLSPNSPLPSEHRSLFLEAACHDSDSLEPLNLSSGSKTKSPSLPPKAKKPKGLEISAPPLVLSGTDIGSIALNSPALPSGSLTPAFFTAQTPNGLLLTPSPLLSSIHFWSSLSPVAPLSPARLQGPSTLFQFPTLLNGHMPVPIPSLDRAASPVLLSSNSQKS
How it was run: as §1

FEV = target: T7, FEV (Homo sapiens, UniProt Q99581 1-238); settings: protein: recombinant; tags: N-terminal GST; dsDNA, one strand shown
T7 sequence: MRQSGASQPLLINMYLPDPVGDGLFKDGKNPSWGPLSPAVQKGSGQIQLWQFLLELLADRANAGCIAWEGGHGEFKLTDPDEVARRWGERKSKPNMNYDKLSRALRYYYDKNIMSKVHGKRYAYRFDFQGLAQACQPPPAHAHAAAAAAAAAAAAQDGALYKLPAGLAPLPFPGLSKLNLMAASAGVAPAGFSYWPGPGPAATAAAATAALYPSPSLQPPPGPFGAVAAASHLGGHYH
How it was run: as §1

ETV5 = ETV5 (Homo sapiens, UniProt P41161 1-510); settings: protein: recombinant; tags: N-terminal GST; dsDNA, one strand shown
How it was run: as §1

HSF1 = HSF1 (Homo sapiens, UniProt Q00613 1-529); settings: protein: recombinant; tags: N-terminal GST; chain copies: 3; dsDNA, one strand shown
How it was run: as §1

SPIC = target: T8, SPIC (Homo sapiens, UniProt Q8N5J4 1-248); settings: protein: recombinant; tags: N-terminal GST; dsDNA, one strand shown
T8 sequence: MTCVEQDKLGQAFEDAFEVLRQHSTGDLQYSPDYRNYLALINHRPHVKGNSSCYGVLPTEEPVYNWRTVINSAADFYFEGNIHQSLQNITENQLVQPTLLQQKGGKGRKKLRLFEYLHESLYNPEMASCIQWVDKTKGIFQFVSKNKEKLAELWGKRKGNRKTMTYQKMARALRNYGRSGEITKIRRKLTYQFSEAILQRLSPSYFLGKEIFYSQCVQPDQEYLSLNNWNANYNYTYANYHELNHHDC
How it was run: as §1

ELF4 = ELF4 (Homo sapiens, UniProt Q99607 1-663); settings: protein: recombinant; tags: N-terminal GST; dsDNA, one strand shown
How it was run: as §1

ELK4 = target: T9, ELK4 (Homo sapiens, UniProt P28324-2 1-405); settings: protein: recombinant; tags: N-terminal GST; dsDNA, one strand shown
T9 sequence: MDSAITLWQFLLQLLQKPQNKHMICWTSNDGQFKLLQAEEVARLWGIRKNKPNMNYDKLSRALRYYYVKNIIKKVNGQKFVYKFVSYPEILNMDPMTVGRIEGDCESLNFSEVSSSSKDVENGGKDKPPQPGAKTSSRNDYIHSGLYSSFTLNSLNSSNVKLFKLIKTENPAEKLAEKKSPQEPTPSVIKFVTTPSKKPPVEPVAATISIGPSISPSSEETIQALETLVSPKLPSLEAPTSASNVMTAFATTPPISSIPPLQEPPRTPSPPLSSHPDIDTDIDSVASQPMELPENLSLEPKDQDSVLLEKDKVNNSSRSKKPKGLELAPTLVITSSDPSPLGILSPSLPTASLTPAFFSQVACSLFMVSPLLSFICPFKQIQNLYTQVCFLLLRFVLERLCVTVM
How it was run: as §1

ETV2 = target: T10, ETV2 (Homo sapiens, UniProt O00321 1-342); settings: protein: recombinant; tags: N-terminal GST; dsDNA, one strand shown
T10 sequence: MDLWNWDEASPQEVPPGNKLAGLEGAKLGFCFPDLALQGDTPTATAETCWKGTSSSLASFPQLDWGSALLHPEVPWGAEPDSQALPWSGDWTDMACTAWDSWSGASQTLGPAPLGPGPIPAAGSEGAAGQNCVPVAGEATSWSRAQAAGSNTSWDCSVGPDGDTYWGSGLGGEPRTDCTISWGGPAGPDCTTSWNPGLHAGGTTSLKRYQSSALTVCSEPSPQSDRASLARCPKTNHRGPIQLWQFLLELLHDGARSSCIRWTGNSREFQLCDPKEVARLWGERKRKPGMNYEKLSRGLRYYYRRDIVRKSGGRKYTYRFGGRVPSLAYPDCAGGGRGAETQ
How it was run: as §1

ELF3 = target: T11, ELF3 (Homo sapiens, UniProt P78545 1-371); settings: protein: recombinant; tags: N-terminal GST; dsDNA, one strand shown
T11 sequence: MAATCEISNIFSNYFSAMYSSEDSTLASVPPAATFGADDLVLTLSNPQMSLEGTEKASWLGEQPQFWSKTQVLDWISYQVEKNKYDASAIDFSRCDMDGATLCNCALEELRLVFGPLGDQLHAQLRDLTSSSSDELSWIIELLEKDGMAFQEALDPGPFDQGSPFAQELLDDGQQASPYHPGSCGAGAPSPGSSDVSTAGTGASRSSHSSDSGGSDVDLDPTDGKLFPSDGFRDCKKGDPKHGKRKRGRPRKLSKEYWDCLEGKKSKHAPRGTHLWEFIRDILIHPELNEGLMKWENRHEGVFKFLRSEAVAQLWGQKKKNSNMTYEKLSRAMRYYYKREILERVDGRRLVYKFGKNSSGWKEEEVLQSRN
How it was run: as §1

CRX = CRX (Homo sapiens, UniProt O43186 1-299); settings: protein: recombinant; tags: N-terminal GST; dsDNA, one strand shown
How it was run: as §1

ETV1 = ETV1 (Homo sapiens, UniProt P50549 1-477); settings: protein: recombinant; tags: N-terminal GST; dsDNA, one strand shown
How it was run: as §1

Sequence of HSF1 (Q00613 whole entry): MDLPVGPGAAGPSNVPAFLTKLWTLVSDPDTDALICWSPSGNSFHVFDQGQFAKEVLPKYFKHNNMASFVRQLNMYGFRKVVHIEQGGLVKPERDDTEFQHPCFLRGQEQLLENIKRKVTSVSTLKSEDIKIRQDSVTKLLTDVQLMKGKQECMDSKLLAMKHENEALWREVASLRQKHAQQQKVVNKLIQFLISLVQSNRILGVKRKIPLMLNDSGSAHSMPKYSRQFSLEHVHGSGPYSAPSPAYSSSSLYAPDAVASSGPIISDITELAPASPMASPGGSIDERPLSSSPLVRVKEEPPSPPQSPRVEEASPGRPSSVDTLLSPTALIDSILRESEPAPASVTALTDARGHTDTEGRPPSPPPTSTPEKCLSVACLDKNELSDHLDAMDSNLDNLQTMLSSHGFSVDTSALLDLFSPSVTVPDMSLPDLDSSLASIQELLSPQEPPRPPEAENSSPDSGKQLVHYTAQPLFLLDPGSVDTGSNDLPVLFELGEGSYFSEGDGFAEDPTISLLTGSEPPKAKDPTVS
Sequence of ELF1 (P32519 whole entry): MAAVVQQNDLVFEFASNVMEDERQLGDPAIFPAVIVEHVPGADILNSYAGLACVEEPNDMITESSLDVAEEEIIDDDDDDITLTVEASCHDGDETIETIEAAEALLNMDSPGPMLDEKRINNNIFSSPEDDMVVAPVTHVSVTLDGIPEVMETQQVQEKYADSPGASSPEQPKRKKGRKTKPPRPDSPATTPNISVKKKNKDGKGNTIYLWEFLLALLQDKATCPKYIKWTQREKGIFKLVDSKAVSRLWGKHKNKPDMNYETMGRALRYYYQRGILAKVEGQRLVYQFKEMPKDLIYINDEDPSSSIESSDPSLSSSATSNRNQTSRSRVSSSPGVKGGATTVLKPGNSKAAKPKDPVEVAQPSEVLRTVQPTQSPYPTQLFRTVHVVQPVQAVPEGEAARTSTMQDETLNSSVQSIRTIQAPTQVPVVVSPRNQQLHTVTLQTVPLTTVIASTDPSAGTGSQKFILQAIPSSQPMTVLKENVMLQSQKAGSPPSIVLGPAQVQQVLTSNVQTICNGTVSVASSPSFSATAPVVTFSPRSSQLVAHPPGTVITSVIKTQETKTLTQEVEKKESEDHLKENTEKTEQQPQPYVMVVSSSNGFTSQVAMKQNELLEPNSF
Sequence of CRX (O43186 whole entry): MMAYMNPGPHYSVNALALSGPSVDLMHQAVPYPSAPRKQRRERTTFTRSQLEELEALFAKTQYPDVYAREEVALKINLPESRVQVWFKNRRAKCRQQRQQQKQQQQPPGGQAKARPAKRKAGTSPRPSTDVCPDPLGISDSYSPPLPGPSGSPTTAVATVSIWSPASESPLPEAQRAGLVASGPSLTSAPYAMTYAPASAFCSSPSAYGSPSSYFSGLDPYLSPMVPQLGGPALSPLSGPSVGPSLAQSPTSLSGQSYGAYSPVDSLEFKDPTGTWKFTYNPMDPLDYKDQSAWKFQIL
Sequence of SPIB (Q01892 whole entry): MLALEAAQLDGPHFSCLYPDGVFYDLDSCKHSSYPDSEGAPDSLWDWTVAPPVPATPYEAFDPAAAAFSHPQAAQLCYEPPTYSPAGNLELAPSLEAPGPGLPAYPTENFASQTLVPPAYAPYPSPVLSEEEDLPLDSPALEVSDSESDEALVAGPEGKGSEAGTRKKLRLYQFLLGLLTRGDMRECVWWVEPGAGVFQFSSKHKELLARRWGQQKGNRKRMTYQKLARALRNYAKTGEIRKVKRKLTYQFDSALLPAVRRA
Sequence of ELF4 (Q99607 whole entry): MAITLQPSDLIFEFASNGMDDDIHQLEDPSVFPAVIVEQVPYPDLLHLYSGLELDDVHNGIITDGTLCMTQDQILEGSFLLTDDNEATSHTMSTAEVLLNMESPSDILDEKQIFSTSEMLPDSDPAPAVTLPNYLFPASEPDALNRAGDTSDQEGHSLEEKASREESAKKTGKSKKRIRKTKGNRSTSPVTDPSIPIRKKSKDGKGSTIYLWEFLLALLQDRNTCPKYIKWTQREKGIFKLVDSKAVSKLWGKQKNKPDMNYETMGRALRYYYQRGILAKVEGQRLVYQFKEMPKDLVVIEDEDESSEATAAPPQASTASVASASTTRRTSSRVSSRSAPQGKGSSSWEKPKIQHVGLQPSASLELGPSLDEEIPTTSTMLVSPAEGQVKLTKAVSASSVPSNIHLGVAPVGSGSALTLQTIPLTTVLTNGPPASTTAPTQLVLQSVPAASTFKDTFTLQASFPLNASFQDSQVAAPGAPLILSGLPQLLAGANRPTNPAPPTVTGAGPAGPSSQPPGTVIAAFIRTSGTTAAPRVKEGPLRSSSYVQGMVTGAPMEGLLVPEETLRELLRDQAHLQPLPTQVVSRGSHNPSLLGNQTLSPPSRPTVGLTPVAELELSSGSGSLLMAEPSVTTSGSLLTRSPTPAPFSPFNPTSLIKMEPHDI
Sequence of ETV1 (P50549 whole entry): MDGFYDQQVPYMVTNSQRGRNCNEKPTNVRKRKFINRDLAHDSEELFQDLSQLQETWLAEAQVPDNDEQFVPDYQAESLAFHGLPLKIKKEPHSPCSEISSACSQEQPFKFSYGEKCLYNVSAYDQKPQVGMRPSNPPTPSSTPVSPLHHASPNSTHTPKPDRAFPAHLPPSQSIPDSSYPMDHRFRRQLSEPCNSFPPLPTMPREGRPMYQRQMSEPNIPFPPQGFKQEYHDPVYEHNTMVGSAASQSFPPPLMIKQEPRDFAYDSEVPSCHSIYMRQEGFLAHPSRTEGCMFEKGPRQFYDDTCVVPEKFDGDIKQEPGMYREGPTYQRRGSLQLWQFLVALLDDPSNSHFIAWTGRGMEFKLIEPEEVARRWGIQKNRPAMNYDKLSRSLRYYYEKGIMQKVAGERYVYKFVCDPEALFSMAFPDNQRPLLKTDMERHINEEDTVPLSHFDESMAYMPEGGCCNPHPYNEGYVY
Sequence of ETV5 (P41161 whole entry): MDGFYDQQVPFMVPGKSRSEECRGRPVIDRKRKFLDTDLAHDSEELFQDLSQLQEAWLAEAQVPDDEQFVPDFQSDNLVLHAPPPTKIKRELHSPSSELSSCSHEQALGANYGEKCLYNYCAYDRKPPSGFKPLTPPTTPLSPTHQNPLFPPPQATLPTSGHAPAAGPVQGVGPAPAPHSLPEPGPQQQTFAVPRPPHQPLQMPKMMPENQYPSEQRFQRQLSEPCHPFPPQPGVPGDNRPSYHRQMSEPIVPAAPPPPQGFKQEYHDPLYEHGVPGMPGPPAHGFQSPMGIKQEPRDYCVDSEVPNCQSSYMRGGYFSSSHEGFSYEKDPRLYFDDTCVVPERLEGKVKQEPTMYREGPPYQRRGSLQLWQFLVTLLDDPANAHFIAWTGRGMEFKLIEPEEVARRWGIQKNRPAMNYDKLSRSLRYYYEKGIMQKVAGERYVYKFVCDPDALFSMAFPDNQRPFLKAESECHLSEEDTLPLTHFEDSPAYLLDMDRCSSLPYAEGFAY

With CGAATA the binding signal (FLI1) was 1.09 fold enrichment (6-mer frequency, TF over GST control), the binding signal (ELK1) was 1.23 fold enrichment (6-mer frequency, TF over GST control) and the binding signal (GABPA) was 1.17 fold enrichment (6-mer frequency, TF over GST control). The binding signal (ERG) was 1.07 fold enrichment (6-mer frequency, TF over GST control), the binding signal (ELF1) was 1.28 fold enrichment (6-mer frequency, TF over GST control) and the binding signal (EHF) was 1.2 fold enrichment (6-mer frequency, TF over GST control). The binding signal (SPI1) was 1.13 fold enrichment (6-mer frequency, TF over GST control), the binding signal (SPIB) was 1.11 fold enrichment (6-mer frequency, TF over GST control) and the binding signal (ELK3) was 1.21 fold enrichment (6-mer frequency, TF over GST control). For the same sequence, the binding signal (FEV) was 1.16 fold enrichment (6-mer frequency, TF over GST control), the binding signal (ETV5) was 1.07 fold enrichment (6-mer frequency, TF over GST control) and the binding signal (HSF1) was 1.87 fold enrichment (6-mer frequency, TF over GST control). For the same sequence, the binding signal (SPIC) was 1.26 fold enrichment (6-mer frequency, TF over GST control), the binding signal (ELF4) was 1.11 fold enrichment (6-mer frequency, TF over GST control) and the binding signal (ELK4) was 1.25 fold enrichment (6-mer frequency, TF over GST control). For the same sequence, the binding signal (ETV2) was 1.29 fold enrichment (6-mer frequency, TF over GST control), the binding signal (ELF3) was 1.07 fold enrichment (6-mer frequency, TF over GST control) and the binding signal (CRX) was 1.31 fold enrichment (6-mer frequency, TF over GST control). For the same sequence, the binding signal (ETV1) was 1.19 fold enrichment (6-mer frequency, TF over GST control).
